The sample as a whole holds a higher share of hits than the screen did.
FH mod: Identification of activators of human fumarate hydratase by quantitative high-throughput screening; Fumarate hydratase, mitochondrial (Homo sapiens), P07954; FH coupled MDH/diaphorase resazurin fluorescence, 15 min; Potency, µM (top dose mostly 79.9 µM), without a hit: top-dose activity change, negative = inhibition, usual class: inhibitors; 54,000 tested, 0.22% active; AID 1347055, 2019; further: potency means the concentration at half of the fitted maximal effect; on the % scale 0 is the no-effect control and ±100 the full control effect; the screen sought activators but most active calls are inhibition curves; nearly all actives have a fitted effect of over 45% in size
GALC G270D act: A Novel Cell-Based Assay to Identify Small Molecules for B -Galactocerebrosidase; P54803; 145M-Twi-hGALC-G270D cells, HMU-beta-Gal fluorescence, 48 h; Potency, µM (series often up to 57.5 µM), actives largely listed as activators; 45,000 tested, 0.1% active; AID 1159614, 2016; further: potency means the concentration at half of the fitted maximal effect; 0% is about no effect; nearly all actives have a fitted effect of over 65% in size
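qHTS, 1536-well; 145M-Twi-hGALC-G270D cells (WT line also made) in DMEM/F12 + 10% FBS; compound incubation on live cells; HMU-β-gal 0.1 mM final, pH 5.2, NaTC; carbonate stop; fluorescence increase = enhanced residual activity.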
GALK inh: qHTS Assay for Inhibitors of Human Galactokinase (GALK): NCGC Sytravon Library Screen. P51570. recombinant GALK, Kinase-Glo ATP luminescence, 1 h. Potency, µM (top dose mostly 57.5 µM), for inactives: at the top dose activity, negative = inhibition, most hits filed as inhibitors. 44,000 tested, under 10 active;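 further: plate controls were full GALK reaction for no effect and reaction lacking GALK for full effect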
Target sequence (P51570 whole entry, looked up): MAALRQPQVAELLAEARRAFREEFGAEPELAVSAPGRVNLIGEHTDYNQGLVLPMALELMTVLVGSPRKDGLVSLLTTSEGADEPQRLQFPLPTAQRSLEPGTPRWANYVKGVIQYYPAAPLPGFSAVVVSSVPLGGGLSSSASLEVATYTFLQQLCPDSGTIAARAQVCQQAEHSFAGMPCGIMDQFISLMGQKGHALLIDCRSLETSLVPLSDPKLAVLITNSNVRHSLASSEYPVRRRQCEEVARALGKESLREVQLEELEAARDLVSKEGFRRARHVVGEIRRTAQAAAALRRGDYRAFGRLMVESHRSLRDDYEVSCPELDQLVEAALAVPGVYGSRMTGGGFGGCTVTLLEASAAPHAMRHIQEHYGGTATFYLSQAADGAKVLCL
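5 nM GALK with 35 µM ATP and 100 µM galactose in HEPES pH 8.0, MgCl2, NaCl, DTT, BSA; 1 h RT reaction, remaining ATP detected by Kinase-Glo Plus luminescence after 10 min; qHTS concentration series.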
TSG101-PTAP inh: qHTS Validation Assay for Inhibitors of HIV-1 Budding by Blocking the Interaction of PTAP/TSG101: Sytravon Library Screen. Fluorescence polarization, FITC-PTAP peptide/Tsg101, 20 min. Potency, µM (top dose mostly 115 µM), usual class: inhibitors. Tumor susceptibility gene 101 protein (Homo sapiens), Q99816. 44,000 tested, under 10 active. AID 1347069, 2019; further: potency means the concentration at half of the fitted maximal effect; 0% is about no effect
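Read-out is FITC fluorescence polarization. Compounds were added to Tsg101 binding domain (10 uM final), then FITC-PTAP peptide (50 nM final), 20 min at r.t. Total S+P intensity flags fluorescent compounds.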
B2AR arrestin ag: qHTS assay of beta-arrestin-biased ligands of beta2-adrenergic receptor: NCGC Sytravon Library Screen. Beta-2 adrenergic receptor (Homo sapiens), P07550. HTLA Tango cells, beta-arrestin recruitment, luciferase luminescence, 18 h. Potency, µM (doses to about 46.1 µM), usual class: activators. 44,000 tested, under 10 active. AID 1347077, 2019;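 further: potency means the concentration at half of the fitted maximal effect; 0% = DMSO and full agonism = EC100 isoproterenol or metaproterenol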
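Ligand-induced beta-arrestin recruitment to recombinant beta2-AR is measured via a tTA-driven luciferase reporter in Tango cells after 18 hr compound exposure at 37 degrees C. Concentrations span up to 46 microM.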
NTMT1 inhibitor: Primary qHTS for Inhibitors of N-terminal methyltransferase 1 (NTMT1): MTaseGlo Assay | AID 1645870, 2021 | 59,000 tested, 2.5% active | NTMT1 MTase-Glo SAH luminescence, purified enzyme | Potency, µM (titrated, usually from 114 µM), for the others: top-dose activity change, negative = inhibition, hits mostly inhibitors;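 further: potency means the concentration at half of the fitted maximal effect; plate controls were DMSO vehicle for no effect and no enzyme for full effect; nearly all actives have a fitted effect of over 65% in size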
Target sequence (Q9BV86 whole entry, looked up): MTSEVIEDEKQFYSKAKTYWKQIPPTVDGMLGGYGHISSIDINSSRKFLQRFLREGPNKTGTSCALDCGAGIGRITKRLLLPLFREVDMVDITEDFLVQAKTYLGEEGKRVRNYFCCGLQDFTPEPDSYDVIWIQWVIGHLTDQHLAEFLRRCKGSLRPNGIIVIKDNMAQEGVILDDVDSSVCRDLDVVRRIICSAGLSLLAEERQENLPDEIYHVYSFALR
The depositor's hits bear a star; i = inactive; ? = inconclusive; nt = no result shown; ! = not confirmed by another sample; [ ] = another dose, or the depositor's remark. The call rests on the fitted dose curve; in most records, active means well fitted curve in the direction sought with a large enough effect; inconclusive means small, poorly fitted or top-dose-only effect, or another doubt; inactive means no such curve, though single readings can be large; an effect the other way counts as inactive or inconclusive.

SMILES | FH mod | GALC G270D act | GALK inh | TSG101-PTAP inh | B2AR arrestin ag | NTMT1 inhibitor
COc1ccc(S(=O)(=O)N(CCc2ccccc2)CC(=O)Nc2cc(Cl)ccc2C)cc1 | -16% | i | -17% | i | i | 4µM*
C=C1CCC2[C@](C)(CCC[C@]2(C)C(=O)O)[C@H]1CC/C(C)=C/C(=O)OC (stereo partly specified) | -3%[53.3 µM] | nt | nt | nt | nt | 8%[29.8 µM]
CN(C)CCC[C@@]1(c2ccc(F)cc2)OCc2cc(C#N)ccc21 | -2%[53.3 µM] | i | nt | nt | nt | 25µM*
CN1CC[C@@H](c2c(O)cc(O)c3c(=O)cc(-c4ccccc4Cl)oc23)[C@@H](O)C1 | -2%[53.3 µM] | nt | nt | nt | nt | 24µM*!
COc1ccc(CNC(=O)C(=O)Nc2ccccc2OC)cc1 | -18% | i | 0% | i | i | 15%
Cc1ccc(/C=C/C(=O)Nc2ccc3nc(N4CCC(C)CC4)cc(C)c3c2)cc1 | -28% | i | 6% | i | i | 89µM*
CN1CCC(Nc2ncc3ncnc(Nc4ccc(F)c(Cl)c4)c3n2)CC1 | 0% | i | nt | nt | nt | 45µM*
COc1cccc(CSc2nc3n(n2)C(c2ccc(C(=O)O)cc2)C(C(=O)Nc2ccccc2)=C(C)N3)c1 (stereo unspecified) | -4% | i | -1% | i | i | 45µM*
CCc1ccccc1NC(=O)Cn1nc(-c2cc(C)ccc2C)c2c(c1=O)CCCC2 | ? | i | 0% | i | ? | 89µM*
O=c1oc2cc(O)ccc2cc1-c1nnc(Nc2ccccc2F)s1 | -1% | i | 2% | i | i | 50µM*
CCOC(=O)C1CCN(c2ccc(NCc3ccc(-c4ccc(C#N)cc4)o3)cc2)CC1 | nt | nt | nt | nt | nt | -5%[57.5 µM]
CC(C)c1ccc(-n2ncc3c(=O)n(CC(=O)Nc4cc(F)ccc4Cl)cnc32)cc1 | nt | nt | nt | nt | nt | 0%[57.5 µM]
Cc1cc(NS(=O)(=O)c2ccc(NC(=O)Cc3ccc(F)c(Cl)c3)cc2)no1 | nt | nt | nt | nt | nt | 5%
COc1ccc(CCc2nc3c(C)c(-c4c(C)noc4C)c(C)cc3n2CCN2CCOCC2)cc1 | 8% | nt | nt | nt | nt | 11%[57.5 µM]
Cc1ccc2nc(-c3ccc(NC(=O)C(F)(F)F)cc3)sc2c1 | 3% | 14µM* | 1% | i | i | 5%
CCN(CC)CCOc1ccc(Nc2ncc3cc(-c4c(Cl)cccc4Cl)c(=O)n(C)c3n2)cc1 | -14%[53.3 µM] | nt | nt | nt | nt | 79µM*!
O=C(NCCN1CCCCC1)c1ccc(Cn2c(SCc3ccccc3)nc3cccnc32)cc1 | -12% | i | 6% | i | i | 40µM*
CCOC(=O)c1nn(-c2ccc(OC)cc2)c(=O)c2c(N)scc12 | nt | nt | nt | nt | nt | 13µM*
O=C(Nc1ccc(C(=O)Nc2nccs2)cc1)c1ccc2ccccc2c1 | nt | nt | nt | nt | nt | -7%
COc1cc2cc(CNc3ccccc3)c(=O)n(CC(=O)Nc3cc(C)cc(C)c3)c2cc1OC | -18% | 40µM* | 3% | i | i | -25%
Cc1cccc(C(=O)Nc2c(C(=O)NCc3ccc(Cl)cc3)sc3nc(C)cc(C)c23)c1 | -3% | i | 0% | i | i | 11%
CCCc1ncc(C[n+]2ccccc2C)c(N)n1 | -3%[53.3 µM] | i | nt | nt | nt | 35µM*
Cc1cc(C)cc(NC(=O)CSc2oc(-c3ccco3)nc2S(=O)(=O)c2ccc(Cl)cc2)c1 | 10% | i | 1% | i | i | -2%
Cc1c(-c2ccc(Cl)cc2)c(=O)oc2c(CN3CCOCC3)c(O)ccc12 | -10% | i | 1% | i | i | -4%
COc1ccc2oc(=O)c(-c3nc4ccc(C)cc4[nH]3)cc2c1 | -4% | i | -5% | i | i | 22%
SMILES | FH mod | GALC G270D act | GALK inh | TSG101-PTAP inh | B2AR arrestin ag | NTMT1 inhibitor
CC1CCN(S(=O)(=O)c2cc(C(=O)NCc3ccc(N(C)C)cc3)n(C)c2)CC1 | -5% | i | -2% | i | i | 89µM*
COc1cc(C(=O)O)ccc1NC(=O)C1NC(CC(C)(C)C)C(C#N)(c2ccc(Cl)cc2F)C1c1cccc(Cl)c1F (stereo unspecified) | 32µM* | nt | nt | nt | nt | ?
COc1cc(/C=C2\C(=O)Nc3ccccc32)ccc1O | nt | nt | nt | nt | nt | 79µM*
CN(CC(=O)Nc1cccc(N2CCOCC2)c1)Cc1c(O)ccc2ccccc12 | nt | nt | nt | nt | nt | -12%
c1cncc(CNc2ncnc3ccc(-c4ccoc4)cc23)c1 | nt | nt | nt | nt | nt | -9%
C[C@@H]1CCN(C(=O)CC#N)C[C@@H]1N(C)c1ncnc2[nH]ccc12 | nt | nt | nt | nt | nt | -19%
O=C1CCCC2=C1C(c1ccc(F)cc1)N=C(Nc1nc3ccccc3o1)N2 (stereo unspecified) | nt | nt | nt | nt | nt | 6%
CCCCC1CCC(CCCC(C)CCC(=O)O)CC1 (stereo unspecified) | 1% | i | 8% | i | i | 45µM*
CCN(CC)S(=O)(=O)c1ccc(C(=O)NC2CC(=O)N(c3ccc4c(c3)OCCO4)C2)cc1 (stereo unspecified) | -7% | i | -8% | i | i | 1%
O=C1Nc2ccccc2/C1=C/c1cc(O)ccc1O | ? | nt | nt | nt | nt | 40µM*
